Experimental findings from PubChem BioAssay (NCATS) are described below.

The structures appear in SMILES notation. Inconclusive results are not listed. Activity calls are given as the source filed them. The call rests on the fitted dose curve; in most records, active means well fitted curve in the direction sought with a large enough effect; inconclusive means small, poorly fitted or top-dose-only effect, or another doubt; inactive means no such curve, though single readings can be large; an effect the other way counts as inactive or inconclusive.

A short description of assay [1]: U-118MG Cancer Cell Toxicity qHTS against the NCATS CANVASS Library (AID 1347351). Further: series mostly up to about 38 µM. Put shortly:
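Following a 4 h pre-incubation of 1000 seeded cells, compounds were pinned in an 11-pnt dilution series and left for 72 h; viability then came from CellTiter-Glo.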
On the technique in general: Quantitative high-throughput screening tests each substance at several concentrations.

Assay [2] in a line: HPAF-II 24hr Apoptosis Induction qHTS against the NCATS CANVASS Library (AID 1347356). Put shortly:
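500 HPAF-II cells/well; compounds in 11-pnt qHTS; 24 h, 37 C/5% CO2; Caspase-Glo 3/7 added, 15 min RT dark; luminescence read. Doxorubicin control.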

Assay [3] in a line: HEK293 18hr Apoptosis Induction qHTS against the NCATS CANVASS Library (AID 1347357). Further: potency means the concentration at half of the fitted maximal effect. Put shortly: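 HEK293 cells (500/well, DMEM + 10% FBS) treated with an 11-point series for 18 h at 37 degrees C. Caspase-3/7 activity read by Caspase-Glo luminescence after 15 min at room temperature.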
Assay [4] is described as follows: HPAF-II 18hr Apoptosis Induction qHTS against the NCATS CANVASS Library (AID 1347360). In outline:
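HPAF-II cells at 500/well were exposed for 18 h at 37 C to an 11-point compound series. Caspase-3/7 activity was read by Caspase-Glo luminescence after 15 min at RT.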

Assay [5] is described as follows: HEK293 12hr Apoptosis Induction qHTS against the NCATS CANVASS Library (AID 1347361). Put shortly: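 HEK293 cells (500/well) were exposed to an 11-point qHTS concentration series for 12 hours at 37 degrees C. Caspase-3/7 activity was then read by DEVD-substrate luciferase luminescence after 15 min at room temperature.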
Assay [6] relates to NAD(P)H diaphorase (Clostridium kluyveri). In words: Diaphorse counterscreen qHTS: Assay Interference Panel against the NCATS CANVASS Library (AID 1347362). Put shortly: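 Clostridium kluyveri diaphorase in PBS with 0.01% Tween-20 was preincubated 15 min at room temperature in the dark with compounds (11-point series). Resorufin fluorescence (ex 525/20, em 598/25) was read 5 min after adding resazurin/NADH.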
(In general: Counterscreens check selectivity or assay interference.)

The nature of assay [7]: KB-3-1 Cancer Cell Toxicity qHTS against the NCATS CANVASS Library (AID 1347366). Further: nearly all actives have a fitted effect of over 75% in size. Further: potency means the concentration at half of the fitted maximal effect. Put shortly:
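KB-3-1 cells (500/well) in DMEM with 10% FBS were exposed to compounds for 72 h at 37C. Viability was read by CellTiter-Glo luminescence.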

Assay [8] in a line: MCF7 Cancer Cell Toxicity qHTS against the NCATS CANVASS Library (AID 1347369). Further: potency means the concentration at half of the fitted maximal effect. Put shortly: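 MCF7 cells (500/well) were exposed 72 h at 37 °C to compounds in an 11-point series. Viability was read as ATP content by CellTiterGlo luminescence.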
The nature of assay [9]: qHTS for ATAD5 Antagonist screened against the NCATS CANVASS Library (AID 1347370). Further: nearly all actives have a fitted effect of over 65% in size. Further: potency means the concentration at half of the fitted maximal effect. Put shortly:
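HEK293T-ATAD5 luc reporter, 2000 cells/well; 5hr attach; cpd + 10 uM 5-FUrd; 16hr 37C, 5% CO2. Readouts: CellTiter-Fluor fluorescence (1hr), then Amplite luciferase luminescence (30min RT).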

Assay [10] can be described thus: J3T Cancer Cell Toxicity qHTS against the NCATS CANVASS Library (AID 1347371). Further: potency means the concentration at half of the fitted maximal effect. Put shortly: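 Dog glioma J3T, 500 cells/well; cpd 11-pt qHTS; 72 hr, 37C/5% CO2; CellTiterGlo ATP luminescence readout.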
Assay [11] has as its target Nuclear receptor subfamily 1 group I member 3 (Homo sapiens) (UniProt Q14994). In words: qHTS for Constitutive Androstane Receptor (CAR) Antagonist screened against the NCATS CANVASS Library (AID 1347372). Further: potency means the concentration at half of the fitted maximal effect. In outline: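 Cells were seeded and left 4hr to attach, then received compound at 11 concentrations and 50 nM CITCO. Following 24hr incubation, fluorescence viability and luciferase luminescence were read sequentially.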

Assay [12] has the same target. Briefly: qHTS for Constitutive Androstane Receptor (CAR) Agonist screened against the NCATS CANVASS Library (AID 1347373).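 Further: every well also contained 1.5 µM PK11195 alongside the test compound.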 In outline:
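Luciferase read-out (ONE-Glo, 30 min RT) of CYP2B6-2.2kb promoter activity in double-stable HepG2-hCAR cells after 24hr compound exposure with 1.5uM PK11195 present; viability measured first by CellTiter-Fluor.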

Assay [13] in a line: 10-beta competent E. coli microbial cell viability qHTS against the NCATS CANVASS Library (AID 1347376). Further: series mostly up to about 46 µM. In outline: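 Luminescence from BacTiter-Glo ATP detection served as the viability read-out; bacteria (0.2 OD) had been incubated overnight at 37C with pin-transferred compounds at 11 concentrations.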
A short description of assay [14]: qHTS for H2AX Agonists against the NCATS CANVASS Library (AID 1347378). Put shortly: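 CHO-K1 cells (1000/well, overnight at 37C) exposed to compounds at several concentrations for 3 hr at 37C, 0.76% DMSO final. Lysates read by TR-FRET (phospho-H2AX S139 Eu-cryptate antibody / H2AX-d2 antibody) after 24 hr at room temperature; 665/615 nm ratio.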
The nature of assay [15]: qHTS for Inflammasome Signaling Inhibitors: IL-1-beta AlphaLISA screen against the NCATS CANVASS Library (AID 1347379).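 Further: human THP-1 cells primed with LPS then triggered with ATP.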 Put shortly: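 THP-1, 1 hr compound pre-incubation, then LPS 250 ng/mL + ATP 1.25 mM (final); 16 hr total with compound; IL-1B AlphaLISA, ex 680/em 615 nm; 11-point qHTS, up to 57.5 uM final.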
The nature of assay [16]: Cytotoxicity qHTS for assessment of Hepg2 cells membrane integrity screened against the NCATS CANVASS Library (AID 1347387). In outline: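 LDH release read by fluorescence (560 nm ex/590 nm em) after CytoTox-ONE addition and 10 min RT; signal tracks lysed cells. HepG2, 2000 cells/well, plated overnight; compound 5 hr, 37C, 5% CO2, final 0.59 nM - 46 uM, 11 points.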
The nature of assay [17]: Vero-766 cells viability qHTS against the NCATS CANVASS Library: Counterscreen for Zika virus inhibition assay (AID 1347394). Further: nearly all actives have a fitted effect of over 60% in size. Further: potency means the concentration at half of the fitted maximal effect. In outline: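 Vero 766 cells (1000/well), without Zika virus, were exposed to compounds for 72 h at 37C. Viability was measured by CellTiter Glo luminescence. Media-only wells served as 100% inhibition.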
A short description of assay [18]: Viability qHTS for inhibitors of the SERCaMP assay screened against the NCATS CANVASS Library (AID 1347400). Further: nearly all actives have a fitted effect of over 70% in size. Further: potency means the concentration at half of the fitted maximal effect. In outline: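 CellTiter-Glo luminescence readout after 48 h compound exposure (11-pnt qHTS series) of SH-SY5Y-GLuc SERCaMP MJH297 cells seeded at 1000 cells/well; bortezomib positive control.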
Assay [19] can be described thus: Redox Reaction Profiling qHTS: Assay Interference Panel against the NCATS CANVASS Library (AID 1347401). Put shortly: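 Quantitative HTS over an 11-point series was run in HEPES pH 7.3 with 50 mM NaCl, 200 uM DTT and 5 uM resazurin. Initial and 15-min resorufin fluorescence readings were taken.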
Assay [20] is described as follows: Secretion counterscreen for inhibitors of the SERCaMP assay screened against the NCATS CANVASS Library (AID 1347390).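 Further: light from luciferase secreted into medium read as a measure of general secretion.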 Further: potency means the concentration at half of the fitted maximal effect. Put shortly:
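SH-SY5Y cells with constitutively secreted GLuc reporter, 1000 cells/well, treated 20 h at 37C with compounds at 0.001 - 77 uM final; secreted luciferase read as luminescence after coelenterazine; Brefeldin A as positive control.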

Sequence of Nuclear receptor subfamily 1 group I member 3 (Homo sapiens) (Q14994 whole entry, looked up): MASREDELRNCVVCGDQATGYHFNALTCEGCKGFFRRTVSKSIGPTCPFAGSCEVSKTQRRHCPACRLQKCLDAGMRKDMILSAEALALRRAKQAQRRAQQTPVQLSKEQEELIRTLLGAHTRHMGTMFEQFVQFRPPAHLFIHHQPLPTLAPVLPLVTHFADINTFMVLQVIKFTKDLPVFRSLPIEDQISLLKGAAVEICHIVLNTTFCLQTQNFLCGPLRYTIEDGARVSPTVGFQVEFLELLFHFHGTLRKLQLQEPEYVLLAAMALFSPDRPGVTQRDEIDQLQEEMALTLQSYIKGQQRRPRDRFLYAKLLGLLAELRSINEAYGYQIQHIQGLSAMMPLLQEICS

On to `C=C[C@@]1(C)CC[C@@H]([C@H](C)C(C)=O)O1`, for which the Potency entry in assay [1], in [3], in assay [4], in [6], in [7] and in [8] was “inactive” each time. Moreover, the Potency result in assay [9], in [10], in assay [11], in assay [12], in assay [14] and in [15] was “inactive” throughout. For the same compound, the Potency result in assay [17], in assay [18] and in assay [19] was “inactive” throughout. The outcome in assay [2], in assay [5], in assay [13] and in assay [16] was inactive.
As to `COC(=O)[C@@]12Oc3cccc(O)c3C(O)=C1C(=O)C[C@H](C)[C@H]2O`, the Potency entry in [1], in assay [3], in assay [4], in assay [6], in [7] and in assay [8] was “inactive” throughout. Moreover, the Potency result in assay [9], in [10], in assay [11], in assay [12], in assay [14] and in [15] was “inactive” throughout. The Potency result in [17], in assay [18] and in assay [19] was “inactive” throughout. The outcome in assay [2], in [5], in assay [13] and in assay [16] was inactive.
Turning to `C=C(C)C(=O)O[C@H]1C[C@@]2(C)OC(=CC2=O)/C(C)=C\[C@H]2OC(=O)C(=C)[C@H]12`, the call in [2] and in assay [13] was inactive. Also, the Potency in assay [3] was 2.96 µM (active); in assay [7] it was 3.32 µM (active); in assay [8], 4.16 µM (active); in [9], 2.95 µM (active); in [10] it was 1.66 µM (active); in [11], 11.7 µM (active). In addition, the Potency in assay [15] was 1.37 µM (active); in [20], 3.05 µM (active); in [17] it was 13.2 µM (active); in [18] it was 4.8 µM (active). For the same compound, the Potency result in [4], in [6], in [12] and in assay [19] was “inactive” throughout.
As to `C[C@@]12CCC[C@@](C)(C(=O)O)[C@H]1CC[C@@]13C[C@@H](CC[C@H]12)[C@](C)(O)C3`, the Potency entry in [1], in [3], in assay [4], in [6], in assay [7] and in assay [8] was “inactive” throughout. Moreover, the Potency result in [9], in assay [10], in assay [11], in assay [12], in assay [14] and in assay [15] was “inactive” throughout. The Potency result in [20], in assay [17], in assay [18] and in [19] was “inactive” each time. For the same compound, the compound was called inactive in assay [2], in assay [5], in assay [13] and in [16].
In the case of `C/C(=C\[C@@H](C)CC/C=C/CC/C=C/C(=O)O)[C@@H](O)[C@H](C)C(=O)CCCC1CC(=O)NC(=O)C1`, the Potency entry in assay [1], in [3], in assay [4], in [6], in assay [7] and in assay [8] was “inactive” throughout. The Potency result in assay [9], in assay [10], in [11], in [12], in [14] and in [15] was “inactive” throughout. The Potency entry in [17] and in assay [18] was “inactive” each time. For the same compound, the compound was called inactive in assay [2], in assay [5], in assay [13] and in assay [16].
